Screening results: PubChem, National Center for Advancing Translational Sciences (NCATS)
HepG2 tox: counter-screen for TGF-b inhibitors: cytotoxicity in HepG2 cells; HepG2 CAGA-GFP viability, ATP luminescence, 18 h; Potency, µM (highest dose often 46.1 µM), for the others: at the highest dose activity change, negative = cytotoxicity, actives largely listed as cytotoxic; hit rate 0.76% among 410,000; AID 588856
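CellTiter-Glo luminescence gave cytotoxicity after 18 hours at 37 degrees C. The cells were HepG2 CAGA-GFP in 1% FBS DMEM, stimulated with 500 pg/mL TGF-beta after compound addition. %Activity was normalised to no-cell wells (complete cell-killing) and DMSO (no toxicity), and curves were fitted and classified.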
ATXN viability: viability counter-screen for ATXN expression inhibitors; Potency, µM (series often up to 56.7 µM), actives largely listed as cytotoxic; hit rate 0.49% among 400,000; S2 cells (HEK-293 line with an ATXN2-luciferase reporter) viability, CellTiter-Fluor protease fluorescence, 24 h; further: nearly all actives have a fitted effect of over 40% in size
HT1080-NT tox: kills 2HG-producing HT-1080-NT fibrosarcoma cells; HT-1080-NT fibrosarcoma viability, CellTiter-Glo ATP luminescence, 48 h; Potency, µM (series often up to 46.1 µM), without a hit: at the highest dose activity, negative = less viability, actives largely listed as cytotoxic; hit rate 1.6% among 360,000; AID 686970;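 further: NT is the 2HG producing partner of a matched IDH1 knockdown line; 0% = DMSO-treated cells and -100% = media-only wells without cells; nearly all actives have a fitted effect of over 55% in size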
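Compounds were tested in concentration-response format on HT-1080-NT cells for 48 hours at 37 degrees C. Cell viability came from CellTiter-Glo luminescence; curves were classified by r2, response magnitude and activity.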
TGFb SMAD3 inh: TGF-b pathway inhibition. HepG2 CAGA-GFP TGF-b/SMAD3 reporter, GFP fluorescence, 18 h; TGF-beta stimulated, 500 pg/mL final. Potency, µM (doses to about 46.1 µM), inactives show at the top dose activity, negative = inhibition, usual class: inhibitors. hit rate 1.2% among 410,000. AID 588855; further: on the % scale 0 is the no-effect control and ±100 the full control effect; nearly all actives have a fitted effect of over 65% in size
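Smad-responsive CAGA-GFP expression was quantified in HEPG2 cells exposed to compounds and 500 pg/mL final TGF-beta for 18 h at 37 degrees C; unstimulated wells defined full inhibition.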
HT1080 IDH1KD tx: toxicity to HT-1080 IDH1 knockdown cells (counter line). HT-1080 IDH1 knockdown viability, ATP luminescence, 48 h. Potency, µM (series often up to 46.1 µM), without a hit: at the highest dose activity, negative = toxicity, actives largely listed as cytotoxic. AID 686971. hit rate 2% among 360,000;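 further: 0% = DMSO wells and -100% = cell-free medium wells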
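Using the IDH1-knockdown HT-1080 line run in the same batch and compound series as the NT line, viability after 48 h at 37 °C was determined by CellTiter-Glo luminescence and expressed as % activity.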
ATXN2 expr inh: reduces ATXN2 reporter expression in HEK-293 cells; Potency, µM (doses to about 57 µM), inactives show at the top dose activity change, negative = inhibition, hits mostly inhibitors; hit rate 0.72% among 360,000; HEK-293 ATXN2-luciferase reporter, luminescence, 24 h; further: on the % scale 0 is the no-effect control and ±100 the full control effect; nearly all actives have a fitted effect of over 55% in size
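ATXN2-luciferase reporter cells (luciferase flanked by upstream and downstream ATXN2 gene portions) were treated 24 h at 37 °C with compounds at up to 57 uM. SteadyGlo luminescence gave expression; GF-AFC fluorescence gave viability.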
Starred values were filed as active, the others as inactive; ! = a repeat was not active; [ ] = remark or other dose. Hits are enriched below; roughly 3.8% of the tested compounds scored in any of these assays. The call rests on the fitted dose curve; in most records, active means well fitted curve in the direction sought with a large enough effect; inconclusive means small, poorly fitted or top-dose-only effect, or another doubt; inactive means no such curve, though single readings can be large; an effect the other way counts as inactive or inconclusive. Potency means the concentration at half of the fitted maximal effect.

Results for O=C(/C=C/Sc1ccccc1)c1ccc(Cl)cc1 ?
HepG2 tox: 11.2µM*; HT1080-NT tox: inconclusive; TGFb SMAD3 inh: 8.91µM*; HT1080 IDH1KD tx: 7.94µM*; ATXN2 expr inh: inconclusive

Results for COCCCNC(=O)/C(C#N)=C/c1ccc(F)cc1 ?
HepG2 tox: -12.7%; ATXN viability: inactive; HT1080-NT tox: 8.5%; TGFb SMAD3 inh: -16.3%; HT1080 IDH1KD tx: 25.4%; ATXN2 expr inh: 14.9%

What do the screens show for `NCCC[C@H](N)C(=O)O`?
ATXN viability: inactive

What do the screens show for `CCCCNC(=O)C[C@@H]1C[C@@]2(C(=O)OC)CCCCC=C2N(Cc2ccc(Cl)cc2Cl)C1=O`?
ATXN viability: 31.6µM*; HT1080-NT tox: inconclusive; HT1080 IDH1KD tx: -19.0%; ATXN2 expr inh: inconclusive

How did COc1ccc(C(=O)/C=C2\Sc3ccccc3N2C)cc1 do in these assays?
HepG2 tox: -12.1%; HT1080-NT tox: -1.2%; TGFb SMAD3 inh: 8.7%; HT1080 IDH1KD tx: -6.9%; ATXN2 expr inh: 33.0%[11.3 µM]

What do the screens show for `CCOc1ccc(-n2c(=O)c3c(C)c(C(=O)N(C)C)sc3n(CC(=O)Nc3c(C)cc(C)cc3C)c2=O)cc1`?
HepG2 tox: 12.7%; TGFb SMAD3 inh: 2.3%

What do the screens show for `C[C@@H]1CC=C[C@H]2[C@H]1C(=O)N(Cc1ccccc1)[C@H]2c1ccc2ccccc2c1Br`?
HepG2 tox: 12.6µM*; ATXN viability: 28.2µM*; HT1080-NT tox: -20.7%; TGFb SMAD3 inh: inconclusive; HT1080 IDH1KD tx: -16.1%; ATXN2 expr inh: inconclusive

How did CC(C)CC(N)c1csc(NC(=O)C(c2ccccc2)c2ccccc2)n1 (stereo not drawn) do in these assays?
HepG2 tox: 12.6µM*; ATXN viability: inconclusive; HT1080-NT tox: 7.31µM*; TGFb SMAD3 inh: inconclusive; HT1080 IDH1KD tx: 2.91µM*; ATXN2 expr inh: inconclusive

What do the screens show for `NC(Cc1ccc(Cl)cc1)c1csc(Nc2ccc(S(N)(=O)=O)cc2)n1` (stereo not drawn)?
HepG2 tox: -23.4%; ATXN viability: inconclusive; HT1080-NT tox: inconclusive; TGFb SMAD3 inh: -3.0%; HT1080 IDH1KD tx: inconclusive; ATXN2 expr inh: inconclusive

Results for NS(=O)(=O)c1ccc(CCNCc2cc(Br)ccc2OCc2ccccc2F)cc1 ?
HepG2 tox: -84.7%; ATXN viability: inactive; HT1080-NT tox: inconclusive; TGFb SMAD3 inh: inconclusive; HT1080 IDH1KD tx: 23.1µM*; ATXN2 expr inh: -16.6%[11.3 µM]

How did COc1ccccc1/C=N/NC(=O)C(=O)Nc1ccccc1OC(F)(F)C(F)F do in these assays?
HepG2 tox: 8.9%; ATXN viability: inactive; HT1080-NT tox: 9.5%; TGFb SMAD3 inh: -2.4%; HT1080 IDH1KD tx: 9.6%; ATXN2 expr inh: 5.2%

How did COc1cc(C(=O)NC2CCN(C)CC2)ccc1Nc1ncc2c(n1)N(C1CCCC1)CCC(=O)N2C(C)C do in these assays?
HepG2 tox: -47.5%; ATXN viability: 28.2µM*; HT1080-NT tox: inconclusive; TGFb SMAD3 inh: -2.5%; HT1080 IDH1KD tx: inconclusive; ATXN2 expr inh: 6.11µM*!

What do the screens show for `CCOC(=O)c1ccc(CNc2ncnc3nc[nH]c23)cc1`?
HepG2 tox: -10.3%; TGFb SMAD3 inh: inconclusive

Results for C=CCN(C(C(=O)OC)C(C)C)S(=O)(=O)C=C (stereo not drawn) ?
HepG2 tox: 0.7%; TGFb SMAD3 inh: 0.3%

What do the screens show for `Cn1nnc2c(NCCc3ccccc3)ncnc21`?
HepG2 tox: -30.2%; TGFb SMAD3 inh: -8.5%

Results for COc1ccc(-c2nc(CSCC(=O)N3CCN(c4cccc(C)c4C)CC3)c(C)o2)cc1OC ?
HepG2 tox: -37.7%; ATXN viability: 31.6µM*; TGFb SMAD3 inh: -26.9%; ATXN2 expr inh: inconclusive

How did Cc1ccc(NC(=S)N/N=C/c2c(Cl)cccc2Cl)c(C)c1 do in these assays?
HepG2 tox: 4.2%; ATXN viability: inconclusive; HT1080-NT tox: inconclusive; TGFb SMAD3 inh: -28.4%; HT1080 IDH1KD tx: 0.517µM*; ATXN2 expr inh: 43.8%

How did CCc1nc2ccc(C(=O)NCc3ccc4c(c3)OCO4)cn2c1N(CC)CCN(C)C do in these assays?
HepG2 tox: -1.8%; ATXN viability: inactive; HT1080-NT tox: 8.0%; TGFb SMAD3 inh: 11.7%; HT1080 IDH1KD tx: 1.6%; ATXN2 expr inh: 11.2%

What do the screens show for `CCN1CCCC1CNc1ncnc2c1[nH]c1ccc(Cl)cc12` (stereo not drawn)?
HepG2 tox: -40.0%; ATXN viability: inactive; HT1080-NT tox: 14.6µM*; TGFb SMAD3 inh: -28.2%; HT1080 IDH1KD tx: inconclusive; ATXN2 expr inh: inconclusive

What do the screens show for `Cc1ccc2[nH]c(=O)c(CN(CCCN(C)C)C(=S)NCCc3ccccc3)cc2c1`?
HepG2 tox: -74.5%; ATXN viability: inconclusive; HT1080-NT tox: 18.4µM*; TGFb SMAD3 inh: inconclusive; HT1080 IDH1KD tx: 18.4µM*; ATXN2 expr inh: -21.9%

What do the screens show for `OC[C@@H]1CN(Cc2ccccc2)C[C@H](n2cnc3c(NCc4ccco4)ncnc32)O1`?
HepG2 tox: -19.4%; ATXN viability: inactive; HT1080-NT tox: -1.4%; TGFb SMAD3 inh: -2.2%; HT1080 IDH1KD tx: 9.7%; ATXN2 expr inh: 10.3%

Results for CC1CN(c2ccc([N+](=O)[O-])c(NCCOc3ccccc3)c2)CC(C)N1 (stereo not drawn) ?
HepG2 tox: -58.2%; ATXN viability: inconclusive; HT1080-NT tox: 16.4µM*; TGFb SMAD3 inh: inconclusive; HT1080 IDH1KD tx: 20.6µM*; ATXN2 expr inh: inconclusive

What do the screens show for `Cc1ccc(NC(=O)C(=Cc2ccc(C(=O)O)cc2)C(=O)Nc2ccc(C)cc2C)c(C)c1`?
HepG2 tox: 10µM*; ATXN viability: inconclusive; HT1080-NT tox: 14.6µM*; TGFb SMAD3 inh: 7.08µM*; HT1080 IDH1KD tx: 11.6µM*

Results for Cc1ccc(C)c(Cn2cnc3ccccc3c2=O)c1 ?
HepG2 tox: -8.7%; ATXN viability: inactive; TGFb SMAD3 inh: -23.8%; ATXN2 expr inh: -6.2%

Results for Cc1ccc(-n2c(N)c(C(=O)Nc3c(C)n(C)n(-c4ccccc4)c3=O)c3nc4ccccc4nc32)cc1 ?
HepG2 tox: 2.9%; HT1080-NT tox: -2.6%; TGFb SMAD3 inh: 15.1%; HT1080 IDH1KD tx: -7.0%; ATXN2 expr inh: 29.9µM*

Results for Cc1ccc(OCCCN2CCC(C(O)(c3ccccc3)c3ccccc3)CC2)cc1 ?
HT1080-NT tox: inconclusive; HT1080 IDH1KD tx: 18.4µM*; ATXN2 expr inh: inconclusive
